# Hit rate of the full screen: of about 30,000 compounds, about 130 (0.43%) were called active. The list comes from a sample in which actives are over-represented; it also holds similar structures and randomly drawn compounds. A number with no mark means an inactive call. Cut-off read from the data, not from the text of the source: active = activation above about 65%; inactive = the rest.
# Biological target: Lysosomal acid glucosylceramidase (Homo sapiens) (UniProt P04062)
# Assay: raising glucocerebrosidase activity, Gaucher cells – primary screen (AID 784);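 note: 0% = vehicle wells and 100% = positive control wells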
# Conditions: L444P Gaucher fibroblasts, 4-MU-glucoside fluorescence, 3 days; at 10 µM; hits give high values
# Sequence of Lysosomal acid glucosylceramidase (Homo sapiens) (P04062 whole entry L483P): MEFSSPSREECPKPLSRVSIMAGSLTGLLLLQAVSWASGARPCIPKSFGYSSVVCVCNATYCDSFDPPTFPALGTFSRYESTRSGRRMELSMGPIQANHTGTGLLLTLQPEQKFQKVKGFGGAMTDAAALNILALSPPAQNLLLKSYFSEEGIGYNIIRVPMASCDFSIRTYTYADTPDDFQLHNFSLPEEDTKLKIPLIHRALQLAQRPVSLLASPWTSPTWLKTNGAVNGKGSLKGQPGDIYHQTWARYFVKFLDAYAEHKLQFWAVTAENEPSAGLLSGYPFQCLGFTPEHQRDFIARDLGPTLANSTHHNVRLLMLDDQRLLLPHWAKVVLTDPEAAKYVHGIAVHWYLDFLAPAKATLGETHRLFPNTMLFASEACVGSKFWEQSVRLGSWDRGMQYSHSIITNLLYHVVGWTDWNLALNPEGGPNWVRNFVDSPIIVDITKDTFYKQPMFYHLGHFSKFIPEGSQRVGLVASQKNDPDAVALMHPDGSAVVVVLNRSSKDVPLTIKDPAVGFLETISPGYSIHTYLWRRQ
row,SMILES,activation
1,Cn1cccc1C(=O)NC(=O)COC(=O)Cc1coc2ccc3ccccc3c12,-54.5%
2,COC(=O)c1sccc1NC(=O)c1csc2c1CCCC2,-10.4%
3,O=C(Cn1nnc(-c2ccccc2)n1)NCc1ccccc1,-40%
4,CCCCSc1nnc(-c2ccc(C)cc2)o1,65.5% (active)
5,Cc1c(C)c2cc3c4c(oc3c(C)c2oc1=O)CCCC4,102% (active)
6,COc1ccc2nc(N3CCCC(O)C3)c(C#N)cc2c1 (stereo unspecified),-3.51%
7,CCCCc1nc2ccccc2c(=O)n1NC(=O)c1c(O)c2cccc3c2n(c1=O)CC3,3.98%
8,COc1ccc(S(=O)(=O)N(CCCN2CCCC2=O)Cc2cc3c(C)ccc(C)c3[nH]c2=O)cc1,-24.5%
9,CC(C)C[C@H](NC(=O)NCCc1ccc(Cl)cc1)C(=O)O,-14.7%
10,O=C(c1c(Cl)nc2sccn12)N1CCCc2ccccc21,-24.6%
11,Cc1c(NC(=O)Nc2ccccc2Cl)sc(=S)n1C,-15.8%
12,CCOC(=O)c1cc(-c2nnc(-c3cc(OC)c(OC)c(OC)c3)o2)c(C)nc1C,-21.7%
13,COCCn1nnnc1CN1CCC(NC(=O)Nc2cccc(OC)c2)CC1,2.44%
14,CCCc1nnc(NC(=O)CN2C(=O)c3ccccc3S2(=O)=O)s1,-21.6%
15,Cc1cc(NC(=O)COC(=O)c2ccc(F)c(S(=O)(=O)N3CCOCC3)c2)no1,-7.98%
16,CC1CCCC(NC(=O)CSc2nccn2C)C1C (stereo unspecified),-8.08%
17,O=C(O)c1ccc(NS(=O)(=O)c2cccc3nsnc23)cc1,1.35%
18,Cc1ccsc1CNn1cnnc1SCc1ccccc1F,-2.23%
19,O=C(CNCCO)NC12CC3CC(CC(C3)C1)C2,10%
20,CC1(C)SC2c3ccccc3C(=O)N2[C@@H]1C(=O)NCc1ccco1 (stereo partly specified),-2.64%
21,CC(=O)Nc1cccc(NC(=O)c2c(-c3ccccc3)noc2C)c1,-9.69%
22,COc1ccc(CCNC(=O)c2ccco2)cc1,-11.6%

row,SMILES,activation
1,Cc1nc2c(c(=O)n1Cc1ccco1)c1nc3ccccc3nc1n2Cc1ccccc1,-11.7%
2,Cc1cc(N2CCN(Cc3ccc4c(c3)OCO4)CC2)n2ncnc2n1,4.34%
3,COc1ccccc1Nc1ncnc2c1oc1ccccc12,-53.1%
4,CCS(=O)(=O)N1CCN(C(=O)c2cccs2)CC1,-24.4%
5,CC(C)(C)c1nc(NCC2CCCO2)c2nnn(Cc3ccccc3)c2n1 (stereo unspecified),-23.9%
6,CCn1c(COc2cccc(OC)c2)nnc1SCC(=O)N1CCOCC1,2.04%
7,Cc1cc(C)c2c(c1)cc(C)c1nnc(SCC(=O)Nc3cc(C)on3)n12,-30.3%
8,CCOC(=O)c1sc(/N=C/Nc2nc(C)c(C(=O)OCC)s2)nc1C,-5.05%
9,CC(=O)OCc1cc2cc(C)ccc2[nH]c1=O,-12%
10,COc1ccc(Br)cc1S(=O)(=O)N1CCN=C1C,-8.13%
11,COc1ccccc1CNCc1cccs1,-7.11%
12,Cc1c(C(=O)OCc2cc(=O)n3cc(Br)ccc3n2)oc2ccccc12,23%
13,Cc1cc(C)c(S(=O)(=O)NCCCN2CCOCC2)cc1Br,17.8%
14,CS(=O)(=O)N(CC(=O)N1CCN(Cc2ccc3c(c2)OCO3)CC1)c1ccc2c(c1)OCO2,-6.7%
15,CCC(c1nnnn1Cc1ccccc1)N(Cc1cc2cc(OC)ccc2[nH]c1=O)CC1CCCO1 (stereo unspecified),-25.6%
16,CCN1C(=O)CS/C1=N\c1nccs1,-12.6%
17,CC(=O)c1ccc(-n2nnnc2SCC(=O)N2CCN(C(=O)c3ccco3)CC2)cc1,-18.5%
18,C=CCn1c(N)c(S(=O)(=O)c2cccs2)c2nc3ccccc3nc21,-13.8%
19,O=[n+]1c2c(n([O-])c3cc(Br)ccc31)CCC2,30.8%
20,COc1ccc(-c2csc(N3CCN(Cc4ccc5c(c4)OCO5)CC3)n2)cc1,-17.4%
21,CCC(C)n1[nH]c(=O)cc1N (stereo unspecified),4.55%
22,CCN(CC)S(=O)(=O)c1cccc(C(=O)Nc2ccccc2)c1,-3.99%

row,SMILES,activation
1,NC(CSC12CC3CC(CC(C3)C1)C2)C(=O)O (stereo unspecified),-2.09%
2,CCOc1ncccc1C(=O)OCc1cn2cc(Cl)ccc2n1,2.09%
3,Cc1nc2cc(-c3ccc(F)cc3)nn2c(N2CCOCC2)c1C,4.6%
4,CCn1nnc(NC(=O)c2c(OC)cccc2OC)n1,4.73%
5,CCOC(=O)CC1C(=O)NCCN1C(=O)COc1ccc(Br)cc1C (stereo unspecified),-21.1%
6,CCCSC1=C(C#N)C(c2ccccc2C)C(C(=O)OC)C(=O)N1 (stereo unspecified),-16.4%
7,C=CCn1c(SCc2cc(C(=O)OC)c(C)o2)nnc1-c1ccncc1,31.7%
8,O=C(Cn1cc(C(=O)c2cccs2)c2ccccc21)NCc1cccs1,5.52%
9,CCOC(=O)C(C)Oc1cccc2c(=O)n(CC(=O)N3CCc4ccccc43)ccc12 (stereo unspecified),3.53%
10,COc1ccc(-c2nnc(SC(C)C#N)o2)cc1 (stereo unspecified),-2.02%
11,CCCn1c(SCC(=O)N2CCc3ccccc32)nnc1-c1ccncc1,-11%
12,CCn1c2c(c3ccc(OC)cc31)CCCC2=O,-2.82%
13,COc1ccc(NC(=O)c2c(C)oc3c2CCCC3)cc1,9.49%
14,COc1ccc(CC(=O)Nc2ccc3c(c2)CCC3)cc1S(=O)(=O)N1CCOCC1,32.8%
15,COc1ccc(Cn2c(=O)sc3ccccc32)cc1OC,-6.04%
16,CCc1c(C)nc2ncnn2c1N1CCC(C(=O)NCc2ccc3c(c2)OCO3)CC1,9.86%
17,CCn1c(SCC(=O)NCC2CCCO2)nc2cc(S(=O)(=O)N3CCCCC3)ccc21 (stereo unspecified),-14.9%
18,CC(c1ccccc1)n1c(NCCCn2ccnc2)nc2c1c(=O)[nH]c(=O)n2C (stereo unspecified),-10.3%
19,Cc1ccc(S(=O)(=O)N(C)CC(=O)N2CCc3ccccc32)cc1,0.44%
20,Cc1ccccc1NC(=O)c1cc(S(=O)(=O)N2CCOCC2)cs1,-11.8%
21,CCC(C)Sc1nc2c(c(=O)[nH]c(=O)n2C)n1CC(O)COc1cccc2ccccc12 (stereo unspecified),-21%
22,CCn1c(COc2ccc(OC)cc2)nnc1SCC(=O)Nc1cc(OC)ccc1OC,-5.85%

row,SMILES,activation
1,CC1(C)CC(=O)C=C(NCCCN2CCCC2=O)C1,48.7%
2,COc1ccccc1N1CCN(C(=O)Cn2nnc(-c3cccs3)n2)CC1,-45%
3,C=CCn1cnc2scc(-c3ccccc3)c2c1=O,-7.71%
4,COC(=O)CCSc1nccn1Cc1ccccc1,-3.3%
5,c1ccc(-c2oc3ncnc(N4CCOCC4)c3c2-c2ccccc2)cc1,-12.4%
6,Cc1ccc(-c2noc(CCC(N)=O)n2)cc1,1.93%
7,O=C(COc1ccc2c3c(c(=O)oc2c1)CCC3)NC1CCCCC1,9.84%
8,CCN1C(=O)C(C(=O)NC(C)c2ccccc2)C2CC1(C)Oc1ccccc12 (stereo unspecified),-6.62%
9,CC1Cc2ccccc2N1C(=O)Cn1cnc2ccccc2c1=O (stereo unspecified),-14.5%
10,CCOCCCNS(=O)(=O)Cc1ccccc1,6.43%
11,CCC(=O)Nc1nc(OC)cc(OC)n1,-18.3%
12,CC(=O)N1CCC(C(=O)Nc2nc(-c3ccccc3)ns2)CC1,-7.15%
13,COc1ccc(CCn2nnnc2C(c2ccccc2)N2CCN(C)CC2)cc1OC (stereo unspecified),-1.68%
14,Cn1c(=O)c2c(nc(CN3CCOCC3)n2Cc2ccccc2)n(C)c1=O,-2.48%
15,CC(C)N(C(=O)Cn1c(SCC(=O)N2CCN(c3ccccc3)CC2)nc2ccccc21)C(C)C,-5.29%
16,CCCOc1cccc(C(=O)Nc2nnn(CCC)n2)c1,-14.1%
17,CN(C(=O)CSc1nnnn1-c1ccccc1)C1CCCCC1,-16.5%
18,Cc1ccc(C(=O)NC2CC(C)(C)NC(C)(C)C2)c(C)c1,-52.5%
19,Nn1c(SCC(=O)NC(=O)NC2CCCC2)nnc1-c1ccccc1F,2.97%
20,CCCc1nnc(NC(=O)c2cc(OC)cc(OC)c2)s1,-49.8%
21,O=C(Nc1ccc2c(c1)OCCO2)C1CCCN(c2ncccn2)C1 (stereo unspecified),-35.2%
22,Fc1ccccc1CCNc1nnnn1-c1ccccc1,-5.46%

row,SMILES,activation
1,Cc1ccc(NC(=O)CS(=O)CC(=O)N(c2ccccc2)C(C)C(=O)NC2CCCC2)cc1 (stereo unspecified),0.43%
2,COC(=O)c1sc(NC(=O)c2csc3c2CCCC3)nc1C,67.1% (active)
3,CN(C(=O)c1ccno1)c1nnc(-c2cccnc2)s1,-12.7%
4,O=C(O)Cc1ccc(NC(=O)c2cccs2)cc1,-9.31%
5,CCC1SC2=NCCN2C1(O)c1ccc(Cl)cc1 (stereo unspecified),-18.2%
6,O=C(NCc1ccccn1)c1cc2ccccc2oc1=O,-7.53%
7,COc1ccccc1N1CC(O)=C(c2nc3ccccc3s2)C1=N,8.76%
8,O=C(CN1C2CCC1CC(NC(=O)C1CC1)C2)NCc1ccccc1 (stereo unspecified),-20%
9,O=C(Nc1ccc(S(=O)(=O)N2CCCC2)cc1Cl)C1=COCCO1,22.5%
10,O=C(COc1ncnc2ccccc12)NC(=O)NCc1ccccc1,-9.58%
11,Cc1cccc(N2CC(C)Cn3c2nc2c3c(=O)n(CC(=O)OCc3ccccc3)c(=O)n2C)c1 (stereo unspecified),-17.9%
12,COc1cccc(N(CC(=O)Nc2cccc(N(C)S(C)(=O)=O)c2)S(C)(=O)=O)c1,-7.1%
13,Cc1nc(SC(C)C)[nH]c(=O)c1Cc1ccccc1,1.07%
14,CCOc1cc(CO)ccc1OCC(=O)N1CCCCC1,38.3%
15,O=C(COC(=O)c1ccc2c(c1)OCCO2)NCc1ccccc1,1.84%
16,CCOC(=O)c1c(C)[nH]c(C(=O)COc2ccc3c(c2)OCO3)c1C,6.28%
17,CC(=O)N1CCN(C(=O)c2cccc(S(=O)(=O)Nc3ccc(C)cc3)c2)CC1,5.73%
18,CCc1c(C)sc(NC(=O)OC)c1C(=O)N1CCOCC1,-9.88%
